# Screening data as filed in PubChem.
# Shown are actives, neighbours in structure and some others; about 3.5% of the full set was active somewhere.
# CRE Fsk mod – modulators of forskolin-stimulated CRE signaling in CHO cells. CHO CRE-bla reporter (cAMP response element driving beta-lactamase), forskolin EC10, beta-lactamase ratio. Potency, µM (titrated, usually from 38.2 µM), hits mostly activators. 71,000 tested, 2.5% active. AID 662; active = well fitted activation curve with a large enough effect in the signal ratio, with a control signal flat, not every such curve was filed as active; inconclusive = small, poorly fitted or top-dose-only effect, or effect the other way, or a change in a side signal; the % refers to the signal ratio
#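 Modulation of forskolin signalling: compounds in titration series added with EC10 NKH 477 to CHO cells carrying a CRE-driven beta-lactamase reporter, 3 h, 37C. CCF4 FRET ratio (460/530 nm, ex 405 nm) gives %activity and AC50.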
# Hsp90 Hop PPI – changes Hsp90-Hop TPR2A binding signal, up or down; AlphaScreen TPR2A-His6 binding biotin-Hsp90 C-terminal peptide; Potency, µM (titrated, usually from 57 µM); 71,000 tested, 0.44% active; AID 595; active = well fitted curve in either direction with a large enough effect; inconclusive = small, poorly fitted or top-dose-only effect, or another doubt
# IkB sig inh – suppresses IkB signaling in ABC-DLBCL reporter cells. ABC-DLBCL IkBa-CBG/CBR dual luciferase ratio, 4 h; response scale: scaled: untreated 0%, proteasome inhibitor 100%. Potency, µM (titrated, usually from 57.1 µM). 110,000 tested, 0.04% active. AID 445; active = well fitted curve in the direction sought with a large enough effect in the signal ratio, not every such curve was filed as active; inconclusive = small, poorly fitted or top-dose-only effect, or a change in a side signal; the % refers to the signal ratio;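 also: the direction sought is a rising ratio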
#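 Luminescence ratio of IκBα-fused green versus native red beetle luciferase in OCI-Ly3 cells, 4 h post-doxycycline with compound; red signal alone, scaled from basal (0%) to zero light (-100%), flagged nonspecific or cytotoxic effects.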
# HEK293 cAMP cs – raises cAMP in parental HEK293 cells, TSHR agonist counter-screen. parental HEK293 CNG cAMP sensor, membrane potential fluorescence. Potency, µM (doses to about 57.1 µM), hits mostly activators. 73,000 tested, 2.5% active; active = well fitted activation curve with a large enough effect; inconclusive = small, poorly fitted or top-dose-only effect; inactive = no such curve, though single readings can be large or run the other way; also: nearly all actives have a fitted effect of over 55% in size
#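 Parental HEK 293 cells stably expressing a modified CNG channel (no TSHR) report cAMP rise as membrane depolarization. Membrane potential dye with 100 uM RO 20-1724 was loaded for 60 min at room temperature, then compound added for 30 min; fluorescence read at 590 nm.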
# TSHR ag – TSH receptor (human) agonism; HEK293-CNG-TSHR cells (CNG channel as cAMP sensor), membrane potential dye, cAMP; Potency, µM (titrated, usually from 57.1 µM), hits mostly activators; 73,000 tested, 0.48% active; AID 926; active = well fitted activation curve with a large enough effect in the main read-out, with a control signal flat, not every such curve was filed as active; inconclusive = small, poorly fitted or top-dose-only effect, or a change in a side signal; inactive = no such curve, though single readings can be large or run the other way; reference of the percent scale not stated here;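 also: the control signal comes from parental cells without the receptor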
# Target sequence (P16473 whole entry, looked up): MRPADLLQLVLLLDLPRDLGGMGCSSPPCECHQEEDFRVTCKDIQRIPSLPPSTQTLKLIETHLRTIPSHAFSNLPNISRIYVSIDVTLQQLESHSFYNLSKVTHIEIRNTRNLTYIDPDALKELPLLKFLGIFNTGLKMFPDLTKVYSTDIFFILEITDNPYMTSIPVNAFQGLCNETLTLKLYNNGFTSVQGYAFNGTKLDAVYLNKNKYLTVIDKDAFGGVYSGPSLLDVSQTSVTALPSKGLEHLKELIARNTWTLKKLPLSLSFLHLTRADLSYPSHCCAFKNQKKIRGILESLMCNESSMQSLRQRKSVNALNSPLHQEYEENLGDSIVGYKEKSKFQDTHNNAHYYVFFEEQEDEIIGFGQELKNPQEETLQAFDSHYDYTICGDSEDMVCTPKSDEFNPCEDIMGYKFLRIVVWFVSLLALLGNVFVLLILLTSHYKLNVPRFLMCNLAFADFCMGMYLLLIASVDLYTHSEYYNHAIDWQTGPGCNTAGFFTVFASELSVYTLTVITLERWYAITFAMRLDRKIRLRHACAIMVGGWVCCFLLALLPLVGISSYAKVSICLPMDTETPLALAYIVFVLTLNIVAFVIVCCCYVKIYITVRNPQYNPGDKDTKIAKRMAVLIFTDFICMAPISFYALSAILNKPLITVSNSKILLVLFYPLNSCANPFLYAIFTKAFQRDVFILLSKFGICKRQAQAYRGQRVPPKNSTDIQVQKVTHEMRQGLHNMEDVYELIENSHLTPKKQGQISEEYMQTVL
#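 HEK 293 cells stably expressing TSHR and a modified CNG channel, with CNG-only parental cells as counterscreen, were preloaded 60 min at room temperature with membrane potential dye containing 100 uM RO 20-1724. Compound exposure was 30 min, and depolarization was read as fluorescence at 590 nm.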
# Numbers stand for hits; – = inactive; ? = inconclusive; · = no result shown; [ ] = another dose, or the depositor's remark.
SMILES,CRE Fsk mod,Hsp90 Hop PPI,IkB sig inh,HEK293 cAMP cs,TSHR ag
Cc1ccc(-c2csc3ncn(/N=C/N(C)C)c(=O)c23)o1,–,–,–,–,–
CCOC(=O)C1CCCN(C(=O)c2ccc3c(c2)N(Cc2ccccc2F)C(=O)c2ccccc2S3=O)C1 (stereo not drawn),·,·,–,·,·
CC[C@H](NC(C)C)[C@H](O)c1ccc(O)c(O)c1,–,–,–,0.25µM,?
COC(=O)[C@@H]1C[C@H]1[C@@H](NS(=O)(=O)c1ccc2ccccc2c1)c1ccccc1,–,–,·,–,·
COc1ccc(Oc2ncc3nc(-c4cn(C)c5ccccc45)c(=O)n(C4CC4)c3n2)cc1,?,–,–[11.4 µM],–[0.457 µM],–
C=CCN1CCc2c(cc(O)c(O)c2Cl)[C@H](c2ccccc2)C1,–,?,–,–,–
Cc1cc(OCC(=O)NCc2nc(-c3ccccc3)no2)c(C)cc1Br,–,–,–,31.6µM,?
NC(=O)C1CCN(c2ncnc3c2cnn3-c2cccc(Cl)c2)CC1,·,·,–,·,·
O=C1NC(c2ccccn2)Nc2sc3c(c21)CCC3 (stereo not drawn),?,32µM,?,–,–
COc1cc(NC(=O)C(C)Oc2ccccc2)cc(OC)c1 (stereo not drawn),–,–,–,–,–
Cc1cnn(-c2ccc3nnc(-c4ccc(Br)cc4)n3n2)c1,?,–,?,10µM,?
Cc1cccc(N2CCN(C(=O)c3ccc4c(c3)N(Cc3cccc(Cl)c3)C(=O)c3ccccc3S4=O)CC2C)c1 (stereo not drawn),·,·,–,·,·
CC(NC(=O)CSc1n[nH]c(=O)n1C1CC1)C12CC3CC(CC(C3)C1)C2 (stereo not drawn),–,–,–,–,–
CC(CCC(=O)O)(c1cc(Br)c(O)c(Br)c1)c1cc(Br)c(O)c(Br)c1,?,–[11 µM],–[11.4 µM],1.3µM,?
COc1ccc(-c2ccc(-c3noc(-c4cccs4)n3)c(OC)n2)cc1,?,–,–,–,–
CN(C)c1ncc2nc(CCc3ccccc3)c(=O)n(Cc3cccs3)c2n1,10µM,25µM,–[11.4 µM],?,?
CCC1(C)Cc2ccccc2/C(=C/C(=O)N2CCCCC2)N1 (stereo not drawn),–,–,–,16µM,?
Cc1cc(-n2c(C)cc(C(=O)CSc3nnc4sc5ccccc5n34)c2C)no1,?,–,–,–,–
Cc1ccc(OCC(O)Cn2c(=N)n(CCN3CCOCC3)c3ccccc32)cc1 (stereo not drawn),–,–,–,20µM,?
COc1ccc(S(=O)(=O)Nc2ccc3c(c2)OCO3)cc1C(=O)O,·,·,·,32µM,?
COc1cccc2c(=O)c3c(cnn3C)n(C)c12,10µM,–,–,–,–
CCCCNc1nc(C)nc2c1nc(C)n2CCC,10µM,–,·,–,–
CCOC(=O)Cc1nnc(NC(=O)CSc2nnc3c4ccccc4n(C)c3n2)s1,3.16µM,–[11 µM],–,?,?
COc1ccc(-c2coc3ccc(O[C@@H]4O[C@@H](COC(C)=O)[C@@H](OC(C)=O)[C@@H](OC(C)=O)[C@H]4OC(C)=O)c(OC(C)=O)c3c2=O)cc1,–,–,–[11.4 µM],–,–
Cc1nc(NCc2ccccc2)c2nc(-c3ccccc3)n(CCN3CCCC3)c2n1,–,–,·,?,?
SMILES,CRE Fsk mod,Hsp90 Hop PPI,IkB sig inh,HEK293 cAMP cs,TSHR ag
CCCn1c(C)nc2c(NCc3ccccc3)nc(C)nc21,10µM,–,·,–,–
Cc1nc2ccccc2c(=O)n1/N=C/c1ccc(N(C)C)cc1,?,–,–,–,–
Nc1c(C(=O)NC2CC2)c2nc3ccccc3nc2n1-c1ccc2c(c1)OCO2,6.31µM,–,–,–,–
CCOc1ccccc1C(=O)Nc1nncs1,13µM,–,–,–,–[11.4 µM]
CCN(CC)c1nc(C#N)cc(-c2ccc(OC)cc2)n1,12.6µM,25.1µM,–,?,?
Cc1ccc2oc(-c3ccc(Cl)cc3)c(O)c(=O)c2c1,·,·,5µM,·,·
O=S(=O)(c1ccccc1)N1CCN(c2cc(-c3ccccc3)nc3ncnn23)CC1,–,–,?,?,?
CCNc1ncc2nc(-c3cc(F)cc(F)c3)c(=O)n(Cc3cccs3)c2n1,?,–,–[11.4 µM],–,–
Fc1ccc(C(c2nnnn2Cc2ccccc2)N2CCSCC2)cc1 (stereo not drawn),–,–,?,12.6µM,?
COCCNc1ccnc(-c2ccccc2CN(C)C)n1,–,–,–[11.4 µM],–,–
COC(=O)c1cc(-c2ccc3c(c2)OCO3)nc2ccccc12,?,25µM,?,?,?
CCOC(=O)C1CCCN(CC(=O)NC2CC2)C1 (stereo not drawn),–,–,–,–,–
COCC(=O)N1CCC2(CC1)CCN(c1ncccn1)CC2,–,–,–[11.4 µM],–,–
Cc1nc2ccccc2c(=O)n1/N=C/c1c(O)ccc2oc3c(c12)CCCC3,?,–,–,16µM,?
O=C(c1csnn1)N1CCC2(CCN(Cc3ccccc3)CC2)CC1,–,–,–[11.4 µM],–,–
Cc1cc(C)n(-c2ccc(C(=O)OCc3nnc(-c4ccccc4)o3)cc2)n1,?,–,?,31.6µM,?
Cc1cc(C)n2nc(SCn3nnc4ccccc4c3=O)nc2n1,13µM,–,–,–,–
Cc1nc(N)c(C#N)c(-c2cccnc2)c1C,–,–,–,–,–
CCn1c(SCC(=O)Nc2ccccc2C(=O)OC)nnc1-c1ccoc1C,?,–,–,32µM,?
COc1ccc(Cn2c(CNC(=O)Cc3cccc([N+](=O)[O-])c3)nc3cccnc32)cc1,·,·,–,·,·
c1ccc(-n2cccc2CNC2CCCCC2)cc1,–,–,–,25µM,?
CCOC(=O)c1c(NC(C)=O)sc2c1CCCNC2=O,13µM,–,–,–,–
COc1cc(Cl)c(C)cc1NC(=O)Cn1ncc2c(=O)oc3ccccc3c21,·,·,–,·,·
COc1ccc(-c2cc(C(=O)N3CCOCC3)c3cc(C)ccc3n2)cc1,–,–,–,–,–
COc1ccc2c(c1)c1nnc(SC)nc1n2C,2.51µM,–,–,?,?
SMILES,CRE Fsk mod,Hsp90 Hop PPI,IkB sig inh,HEK293 cAMP cs,TSHR ag
CN(C)C1CCN(C(=O)c2ccc(-n3c(=O)c(=O)[nH]c4ccccc43)cc2)C1 (stereo not drawn),·,·,·,–,–
COc1ccc(Cc2nn3c(-c4ccccc4Br)nnc3s2)cc1,–,–,–,?,?
CCc1cccc(NC(=O)CN2C(=O)NC3(CCCCCCC3)C2=O)c1,?,–,–,–,12.6µM
CCOC(=O)C1CCCN(C(=O)c2cnn3c(C(F)F)cc(-c4ccc(C)cc4)nc23)C1 (stereo not drawn),?,–,–,7.94µM,?
Oc1c(C(c2ccco2)N2CCN(C(c3ccccc3)c3ccccc3)CC2)sc2ncnn12 (stereo not drawn),10µM,–,?,–,–
Cc1cccc(CNc2ccnc(-c3ccccc3Cl)n2)c1,–,–,–[11.4 µM],–,–
